Screening results (PubChem)
L3MBTL1 block: blocks human L3MBTL1. Potency, µM (top dose mostly 57.1 µM), for the others: at the top dose activity, negative = inhibition, usual class: inhibitors. AlphaScreen L3MBTL1–H3K9me1 peptide binding. Q9Y468. 0.66% of 230,000 active. AID 485360; note: % is set by controls: 0 for no effect and ±100 for the full control effect; nearly all actives have a fitted effect of over 60% in size
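L3MBTL1 (50 nM) pre-complexed 30 min with biotinylated H3(1-15)K9me1 peptide (75 nM), then compounds added for 30 min at room temperature; AlphaScreen streptavidin donor/nickel chelate acceptor beads (10 ug/mL final) read after 30 min dark incubation.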
JMJD2A Tudor inh: JMJD2A Tudor domain (human) inhibition; AlphaScreen JMJD2A-Tudor / H3K4me3 peptide binding; AID 504339; Potency, µM (series often up to 114 µM), for the others: at the top dose activity change, negative = inhibition, most hits filed as inhibitors; O75164; 4.4% of 390,000 active; note: % is set by controls: 0 for no effect and ±100 for the full control effect; nearly all actives have a fitted effect of over 50% in size
HP1b binding inh: inhibitors of HP1-beta chromodomain binding to methylated histone tails; Potency, µM (doses to about 114 µM), inactives show at the top dose activity change, negative = inhibition, hits mostly inhibitors; AlphaScreen HP1-beta / biotin-H3K9me3 peptide binding; 0.56% of 390,000 active; P83916; note: nearly all actives have a fitted effect of over 70% in size
Target sequence (P83916 whole entry, looked up): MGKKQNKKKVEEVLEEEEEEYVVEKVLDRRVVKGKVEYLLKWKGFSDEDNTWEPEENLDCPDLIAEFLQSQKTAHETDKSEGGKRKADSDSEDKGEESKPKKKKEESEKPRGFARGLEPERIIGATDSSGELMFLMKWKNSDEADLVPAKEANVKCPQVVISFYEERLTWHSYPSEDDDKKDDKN
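AlphaScreen: HP1-beta (50 nM) preformed 30 min with biotin-H3(1-18)K9me3 peptide (50 nM) in PBS pH 7.4, 0.01% Tween-20. Compound added for 30 min at RT, then streptavidin donor/nickel chelate acceptor beads (10 ug/mL) for 30 min.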
BAZ2B block: BAZ2B (human) inhibition; 4.4% of 360,000 active; AlphaScreen BAZ2B-H3K14Ac peptide displacement; AID 504333; Potency, µM (titrated, usually from 114 µM), without a hit: at the top dose activity change, negative = inhibition, hits mostly inhibitors; Q9UIF8; note: % is set by controls: 0 for no effect and ±100 for the full control effect; nearly all actives have a fitted effect of over 60% in size
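Protein-peptide AlphaScreen: BAZ2B 50 nM, b-H3K14Ac 50 nM, 1x PBS pH 7.4 + 0.01% Tween-20. Preincubation 30 min RT; cpd 30 min RT (top 110 uM); beads 20 min RT, light-protected.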
G9a block: blocks human histone lysine methyltransferase G9a; Q96KQ7; Potency, µM (series often up to 102 µM), for inactives: at the highest dose activity, negative = inhibition, most hits filed as inhibitors; 8.8% of 350,000 active; G9a H3K9 monomethylation, AlphaScreen, 2 h; note: % is set by controls: 0 for no effect and ±100 for the full control effect; nearly all actives have a fitted effect of over 75% in size
Target sequence (Q96KQ7 913-1193 limits assumed): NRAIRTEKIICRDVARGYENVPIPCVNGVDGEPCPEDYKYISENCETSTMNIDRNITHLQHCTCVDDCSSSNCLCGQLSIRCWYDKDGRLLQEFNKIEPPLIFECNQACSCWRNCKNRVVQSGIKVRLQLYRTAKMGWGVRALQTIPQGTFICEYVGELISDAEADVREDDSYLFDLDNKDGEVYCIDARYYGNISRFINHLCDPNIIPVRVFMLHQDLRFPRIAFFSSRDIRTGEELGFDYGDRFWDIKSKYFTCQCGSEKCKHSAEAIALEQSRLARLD
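Compounds were preincubated with 20 nM G9a for 15 min, after which biotinylated H3K9 peptide (500 nM) and SAM (20 uM) started a 2 h room-temperature reaction. Monomethylated product was quantified by antibody-based AlphaScreen chemiluminescence.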
* marks the source's active call; other numbers are inactive results; ? = inconclusive; nt = not tested or not shown; [ ] = another dose, or the depositor's remark. Hits are enriched below; roughly 11% of the tested compounds scored in any of these assays. Calls come from the whole dose curve; as a rule, active = well fitted inhibition curve with a large enough effect; inconclusive = small, poorly fitted or top-dose-only effect; inactive = no such curve, though single readings can be large or run the other way. Potency is the fitted concentration of half-maximal effect.

SMILES	L3MBTL1 block	JMJD2A Tudor inh	HP1b binding inh	BAZ2B block	G9a block
CC1=C(C(=O)Nc2ccc(C)cc2C)C(c2ccc(Cl)cc2)n2nc(C(=O)OC(C)C)nc2N1 (centres undefined)	1.6%	-6.8%	9.6%	-13.9%	44.7µM*
CCN1CCN(c2cc(C)c3cc(NC(=O)c4cccc(Cl)c4)ccc3n2)CC1	nt	?	-4.4%	-1.9%	-35.2%[59 µM]
Clc1cccc(-c2ccc(C=Nc3ccc(N4CCOCC4)cc3)o2)c1Cl	-28.9%	25.1µM*	-15.1%	17.8µM*	14.1µM*
CCOc1ccc(-c2cnc(NCc3ccc(OC)cc3OC)n2C)cc1	nt	28.2µM*	?	?	15.8µM*
CN(N)c1ccc2c(C(F)(F)F)cc(C(F)(F)F)nc2n1	nt	?	-15.4%	?	35.4%
CN(C)CCOc1ccccc1-c1ccccc1	nt	0.891µM*	?	25.1µM*	-40.7%[2.33 µM]
O=c1c(-c2ccc(Cl)cc2)nc2cnc(Nc3ccccc3)nc2n1C[C@H]1CCCO1	nt	nt	nt	nt	-2.3%[0.501 µM]
CCn1cc(C(=O)N[C@H](C(=O)NCCO)C(C)C)c(=O)c2cc3c(cc21)OCO3	nt	-5.6%	29.2%	-8.5%	?
COc1cc(/C=N/Nc2ccccc2)ccc1OC(=O)c1cccs1	20.4%	-13.4%	23.3%	15.9%	28.2µM*
O=[N+]([O-])c1ccccc1/C=C/C=N/N1CCCCC1	nt	17.8µM*	50.1µM*	20µM*	39.8µM*
COCCc1ccc(OC[C@H](O)CNC(C)C)cc1	nt	nt	nt	nt	-7.7%[12.7 µM]
COc1ccc(CNC(=O)c2cc(=O)c3cc(C)cc(C)c3o2)cc1	nt	-2.1%	28.3%	-11.7%	-2.5%
COc1cccc(-c2cc3c(=O)n(-c4ccccc4)c(=S)[nH]c3s2)c1	2.5%	-34.7%	23.3%	8.9%	?
CCOC(=O)c1c(NC(=O)C(C)Sc2cn(CCNC(=O)c3ccccc3OC)c3ccccc23)sc2c1CCC2 (centres undefined)	nt	-31.0%	2.6%	8.91µM*	?
COc1cc(-c2nnc(SCC(=O)N3c4ccccc4Sc4ccccc43)o2)cc(OC)c1OC	-4.2%	-24.4%	14.4%	-0.5%	21.1%[59 µM]
Cn1c(=O)n(C)c2cc([N+](=O)[O-])c(N3CCN(S(C)(=O)=O)CC3)cc21	3.5%	-8.3%	28.1%	50.1µM*	1.1%[59 µM]
COc1cccc(OCC(O)CN2CCC(CN3C(=O)c4cccc5cccc(c45)C3=O)CC2)c1 (centres undefined)	nt	?	-7.2%	?	?
Clc1ccccc1CN1CCc2nc(N3CCN(c4ncccn4)CC3)ncc2C1	nt	35.5µM*	?	50.1µM*	?
COc1ccc(-c2cc(=O)c3cc(C)ccc3[nH]2)cc1	7.0%	-14.3%	42.1%	-2.6%	?
COc1ccc(C(=O)Nc2ccc(NC(=O)c3cccs3)cn2)cc1	nt	?	31.6%	?	22.4µM*
CCCN1C(=O)/C(=C/C=C2\N(CC)c3ccccc3C2(C)C)SC1=S	-16.1%	11.2µM*	10µM*	1.78µM*	?
COC(=O)c1c(SCC(=O)Nc2cccc(C(F)(F)F)c2)[nH]c2ccccc2c1=O	nt	-11.7%	15.3%	-12.5%	12.4%[59 µM]
O=C(NCCN1C(=O)S/C(=C\c2cccnc2)C1=O)c1ccc([N+](=O)[O-])s1	-2.5%	-15.1%	18.7%	13.0%	14.1µM*
COc1cc(OC)c(OC)cc1/C=C1\CCC(C2CCCC2)C1=O (centres undefined)	-13.8%	?	-2.6%	25.1µM*	?
